Assay outcomes deposited in PubChem by several laboratories.
HSF1 inh: HSF1 inhibition; hit rate 0.77% among 300,000; activity change, negative = inhibition, % at 7.5 µM (by protocol); NIH3T3-HGL HSE-luciferase, MG132-induced, luminescence 8 h; hits give low values;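 active means more than half of replicate wells show activity change below -50%, luminescence cut by over half; inconclusive means some wells, but at most half, below -50%; inactive means no replicate well below -50%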;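 further: luciferase reports HSF-1 transcriptional activity via heat shock element; 0% = median of DMSO wells and -100% = zero luminescence signal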
SMARCA2 act: activators of SMARCA2 function | MG213 cells, MMTV-luciferase reporter, dexamethasone, overnight | activation, % at 9.1 µM | hit rate 1% among 370,000; in the data active means activation above about 7.8%;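 further: 0% = vehicle wells and 100% = reference activator wells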
AI-2 QS mod: modulates the Vibrio harveyi AI-2 quorum sensing system. Vibrio harveyi JMH597 AI-2 luminescence/OD600 ratio, 9 h; hits give low values; strain lacks LuxN and CqsS sensors; 0 = neutral-control median. activity change, % at 7.5 µM. hit rate 0.4% among 300,000. AID 2094; in the data active means activity change below about -75%, passing the limit was not always enough; inconclusive means no clear call, values can overlap the other calls;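 further: luminescence divided by OD600 gain over 9 h not by final OD600 alone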
GAA850 FXN act: frataxin GAA850 promoter activation | AID 540364 | activation, % at 6 µM | hit rate 0.56% among 360,000 | HEK293 lucGAA850 FXN promoter luciferase reporter, 24 h; percent of 10 µM SAHA response;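 active means activation above the average of all compounds screened plus 3 SD, cutoff fixed separately per campaign, cut at about 7.5% in these data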;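 further: 0% = DMSO wells and 100% = 10 µM SAHA wells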
HSP90 inh: inhibitors of HSP90 luciferase refolding in rabbit reticulocyte lysate; luciferase refolding luminescence, 3 h; inhibition, % at 5.6 µM; hit rate 0.91% among 290,000; AID 1789;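 active means inhibition above the screen-wide mean plus 3 SD, computed separately per campaign, cut at about 16% in these data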;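 further: 0% = DMSO wells and 100% = 60 µM geldanamycin wells; inhibitors lower the luminescence because luciferase stays unfolded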
PG9 Ab binder: PG9 antibody binding by small molecule; hit rate 0.43% among 360,000; TR-FRET gp120-PG9 antibody binding; AID 624416; inhibition, % at 6.7 µM; in the data active means inhibition above about 8.5%
Starred values were filed as active, the others as inactive; ? = inconclusive; / = not tested or not shown; ! = repeats disagree. Rows were chosen to be rich in hits. Some 3.4% of all compounds tested hit in one or more screens of this group.

SMILES | HSF1 inh | SMARCA2 act | AI-2 QS mod | GAA850 FXN act | HSP90 inh | PG9 Ab binder
CC(O)CNCCCOc1ccc(Cl)cc1C(C)(C)C (stereo unspecified) | -65.7* | -4.5 | -0.1 | -3.7 | -0.6 | -0.4
Cc1ccc(O)c(C2=Nc3ccccc3N=C(c3ccc([N+](=O)[O-])cc3)C2)c1 | 3.1 | -1.8 | 26.7 | 4.8 | 0.2 | -1.0
Cc1csc2ncc(C(=O)NCc3ccco3)c(=O)n12 | -3.8 | -1.6 | 3.4 | 1.2 | 1.3 | -0.8
CCc1nc(SCC(=O)NCCc2ccccc2)c2oc3ccccc3c2n1 | -4.8 | -0.7 | 8.7 | 1.0 | -4.0 | -2.6
COc1ccc(CCNC(=O)c2nnn(-c3ccccc3OC)c2N)cc1OC | 1.8 | -1.7 | 17.9 | -0.8 | 5.9 | 1.7
CCOC(=O)[C@@]12CCC3=C1N(CCC3)C(=O)[C@H](CC(=O)N1CCCCC1)C2 | / | -2.2 | / | / | / | /
COc1cc(NC(=O)CSc2nnnn2-c2ccccc2)cc(OC)c1OC | -64.2* | 3.3 | 42.2 | -3.2 | 2.0 | 0.8
CC(C)n1nnnc1C1(C)CSCC(=O)N1Cc1cccc(F)c1 (stereo unspecified) | / | -1.5 | / | / | / | /
CC1CCN(C(=O)c2cc(-c3ccc(Cl)c(Cl)c3)on2)CC1 | / | -1.8 | -79.8* | 3.3 | 5.9 | -1.8
COC(=O)[C@]12C[C@H](CC(=O)N3CCCC3)C(=O)N(Cc3ccccc3)C1=C[C@H](C1CCCC1)O[C@@H]2C | / | -4.0 | / | / | / | 1.4
O=C(N/N=C/c1cccnc1)c1ccc2c(c1)OCCO2 | -63.3* | 4.0 | 24.3 | 3.9 | 1.7 | -1.3
O=C1[C@H]2[C@@H](c3ccc(F)cc3)N3C(=O)N(c4cccc(Cl)c4)C(=O)[C@@]3(Cc3ccc(Cl)cc3)[C@H]2C(=O)N1C1CCCCC1 | -12.3 | 0.6 | 15.7 | 0.5 | -3.8 | -2.6
Clc1ccccc1C=NNc1ccccn1 | / | 7.0 | / | 5.1 | / | -1.7
O=C1CCC(=O)N1CNc1ccccn1 | -70.3* | -0.8 | 13.8 | -0.8 | -2.4 | 1.0
Cc1nc(NC(=O)c2ccc(Cl)cc2)sc1-c1csc(Nc2cccc(F)c2)n1 | 11.9 | / | 14.8 | / | 68.7* | /
CC1CCN(C2=C(NS(=O)(=O)c3ccccc3)C(=O)c3ccccc3C2=O)CC1 | 12.5 | 7.8* | 29.5 | -0.1 | -0.9 | -4.5
C#CCNC(=O)C[C@H]1C[C@@]2(C(=O)OC)C(=C[C@H](C(C)(C)C)O[C@@H]2C)N(Cc2ccc3c(c2)OCO3)C1=O | / | -6.0 | / | / | / | -1.3
Cc1ccc(OC(=O)N(C)C[C@H]2OCc3cn(nn3)CCCC(=O)N([C@@H](C)CO)C[C@@H]2C)cc1 | / | -4.3 | / | / | / | 0.8
COc1ccc(CCN2CC(C(=O)N(C)CCOc3ccccc3)CCC2=O)cc1 (stereo unspecified) | 2.2 | -0.1 | 0.1 | 0.6 | -3.2 | -0.9
CCOC(=O)[C@@]12CCC3=C1N(CCC3)C(=O)[C@H](CC(=O)NCCCCc1ccccc1)C2 | / | -2.0 | / | / | / | /
Fc1ccc(CNCc2ccccc2Cl)cc1 | -52.9* | -1.6 | 24.4 | 0.2 | 3.6 | -0.1
Nc1nnc(-c2ccccc2F)s1 | 8.3 | 1.4 | 18.1 | 2.3 | 4.2 | 0.5
O=C(CSC1=NNC(c2ccccn2)S1)Nc1ccccc1 (stereo unspecified) | -62.1* | 3.1 | 30.8 | 7.0 | 7.9 | -4.0
CC[C@H](CCC(=O)N(c1ccccc1)c1ccccc1)C1CC1 | / | -5.7 | / | / | / | /
O=C(CSC(=S)N1CCOCC1)Nc1nc(-c2ccccc2)c(-c2ccccc2)o1 | -61.4* | -2.5 | -2.4 | -2.0 | 1.8 | -2.6
SMILES | HSF1 inh | SMARCA2 act | AI-2 QS mod | GAA850 FXN act | HSP90 inh | PG9 Ab binder
O=C(Nc1ccc([N+](=O)[O-])cc1)C(=O)Nc1cccc(C(=O)O)c1 | -70.8* | 0.0 | 40.7 | -0.1 | 78.1* | 1.5
CCCCn1c(NC(=O)c2ccccc2)c(C#N)c2nc3ccccc3nc21 | / | -3.2 | / | -8.2 | 48.6* | 1.3
CCOc1c(C)cc(S(=O)(=O)NCc2cccnc2)c(C)c1C | -56.1* | -1.8 | 31.1 | 1.6 | -5.8 | -1.5
Cc1ccc(-c2nn[nH]n2)o1 | -58.0* | -1.1 | 11.5 | -1.3 | 1.3 | -2.9
CCN1C[C@@H]2[C@@H]3C(=O)N(Cc4ccccc4)C(=O)[C@@H]3[C@](CC)(C1=O)N2C(=O)c1ccc(Cl)cc1 | / | 0.4 | / | / | / | -2.4
Cc1nn(-c2ccccc2)c(C)c1/C=N\N1CCN(Cc2ccccc2Cl)CC1 | / | -4.4 | / | / | / | /
Cc1ccc(C(=O)N/C(=C\c2ccc(-c3ccc(Br)cc3)o2)C(=O)NCCCN(C)C)cc1 | -97.5* | -9.1 | 9.3 | 1.9 | -0.8 | -8.8
CCc1ccc(-c2nc(CSCC(=O)NC3CC3)c(C)o2)cc1 | -71.1* | -4.0 | 16.6 | -13.0 | -0.7 | 0.1
